# M4 antag = antagonists of human muscarinic M4 receptor (CHRM4). CHO-hM4 cells, ACh EC80, Fluo-8 calcium fluorescence. hit rate 0.73% among 360,000. inhibition, % at 3 µM. AID 624125;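 active means inhibition above its plate's cutoff, the mean inhibition of sample wells plus 3 SD, cut at about 27% in these data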;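 further: 0% = acetylcholine EC80 with DMSO and 100% = DMSO without agonist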
# M1 ag = activates human CHRM1 receptor. CHO-K1 hM1, Fluo-8 calcium fluorescence, agonist mode; 0% DMSO, 100% acetylcholine EC100. activation, % at 3 µM. hit rate 0.33% among 360,000;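 active means activation above the run's mean compound activation plus 3 SD, cut at about 16% in these data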;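 further: peak over basal fluorescence ratio within a 140 s kinetic read after compound addition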
# Target sequence (P11229 whole entry, looked up): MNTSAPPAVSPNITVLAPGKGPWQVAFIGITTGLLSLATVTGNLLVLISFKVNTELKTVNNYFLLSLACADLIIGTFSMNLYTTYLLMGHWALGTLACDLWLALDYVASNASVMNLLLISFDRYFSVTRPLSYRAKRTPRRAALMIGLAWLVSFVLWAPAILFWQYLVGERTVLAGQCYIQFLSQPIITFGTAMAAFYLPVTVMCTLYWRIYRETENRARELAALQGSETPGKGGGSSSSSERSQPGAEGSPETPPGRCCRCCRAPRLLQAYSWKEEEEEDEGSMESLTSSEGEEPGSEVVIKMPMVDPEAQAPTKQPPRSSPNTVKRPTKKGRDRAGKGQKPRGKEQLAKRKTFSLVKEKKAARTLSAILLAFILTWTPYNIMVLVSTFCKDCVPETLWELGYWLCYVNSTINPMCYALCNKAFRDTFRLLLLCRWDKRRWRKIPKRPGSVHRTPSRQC
# CHRM1 PAM = human CHRM1 positive allosteric modulation | P11229 | CHO-K1 hM1, Fluo-8 calcium fluorescence, ACh EC20; 0% = ACh EC20, 100% = maximal ACh | activation, % at 3 µM | hit rate 0.088% among 360,000; in the data active means activation above about 19%, passing the limit was not always enough
# M4 PAM = potentiates acetylcholine response at human M4 receptor | CHO-K1 hM4/Gqi5, Fluo-8 calcium fluorescence, ACh EC20; 0% = ACh EC20, 100% = maximal ACh | hit rate 0.4% among 360,000 | activation, % at 3 µM;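 active means activation above its plate's cutoff, the mean activation of sample wells plus 3 SD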
# CHRM1 antagonist = human CHRM1 antagonism; P11229; CHO-K1 hM1, Fluo-8 calcium fluorescence, ACh EC80 antagonist; inhibition, % at 3 µM; hit rate 1.3% among 360,000;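 active means percent inhibition above its own plate's cutoff, namely the mean of that plate's compound wells plus 3 SD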;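 further: peak over basal fluorescence ratio during 140 s after agonist addition; 0% = ACh EC80 plus DMSO and 100% = DMSO alone without agonist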
# M4 ag = agonists of human muscarinic M4 receptor (CHRM4); P08173; activation, % at 3 µM; AID 624127; CHO-K1 hM4/Gqi5, Fluo-8 calcium fluorescence; vehicle 0%, full acetylcholine response 100%; hit rate 0.14% among 360,000;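 active means activation above the run mean over all test wells plus 3 SD, cut at about 32% in these data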;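 further: peak over basal fluorescence ratio per well then scaled between controls; 0% = DMSO wells and 100% = acetylcholine at EC100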
# Active calls of the source: *; · = no result given; + = active, no number. Most compounds without a hit are left out; they make up all but 2.2% or so of the library.
SMILES,M4 antag,M1 ag,CHRM1 PAM,M4 PAM,CHRM1 antagonist,M4 ag
CN1C(=O)/C(=C\c2ccc(N(C)C)cc2)OC1=S,4,53*,-22,-11,39*,30
O=[N+]([O-])c1ccc(-c2cn3ccccc3n2)cc1,14,-8,8,-5,-4,0
Cc1ccc(N2CCCn3c2cc(C)c(C#N)c3=O)cc1Cl,1,-2,7,38*,-2,1
CCn1c(C)c(C(C)=O)c(N2CCN(c3ccccn3)CC2)nc1=S,0,-14,-33,-5,64*,0
Cc1nn(C)c(C)c1CNC(=O)c1nn2c(c1Cl)NC(c1cccs1)CC2C(F)(F)F (stereo not given),6,-2,-4,-3,-8,0
Cc1ccc(C(C(=O)NC2CCCC2)N(Cc2cccs2)C(=O)CNC(=O)c2cccs2)o1 (stereo not given),-7,-3,3,-6,-20,9
COc1ccc(S(=O)(=O)N2CCCCC2)cc1NC(=O)c1ccc(=O)[nH]c1,-4,-3,7,0,-9,0
CN(CC#CC(O)(c1ccccc1)c1ccccc1)C(C)(C)C,92*,-9,-25,-16,100*,1
CN1C2CC(OC(=O)C(CO)c3ccccc3)CC1C1OC12 (stereo not given),99*,·,·,-17,·,1
CC(C)C(C)NC(=O)COc1ncnc2sccc12 (stereo not given),-5,-2,15,4,-13,2
CCN(CC)CCNC(=O)C1c2ccccc2Oc2ccccc21,37*,-10,-30,-18,93*,1
C=CCC(O)(CCN1CCCCC1)c1ccccc1 (stereo not given),33*,-5,-22,-24,98*,0
CCCc1ccc2oc(C(=O)N(C)Cc3ccn[nH]3)c(C)c2c1,-5,-2,4,2,-2,3
CCN(CC)CCNc1nc(SC)nc2sc3c(c12)CCN(C)C3,5,-8,0,-2,-4,1
Cc1cccc(C(=O)Nc2ccc(C(=O)/C=C/c3cccnc3)cc2)c1,-8,-2,-19,-2,6,9
COc1cc(/C=N\n2nnnc2N)ccc1OCc1ccc(F)cc1,-4,-1,-17,1,+,5
Cc1nn(C(CC(=O)O)C(=O)O)c(C)c1Br (stereo not given),0,-1,2,-1,-3,1
COc1ccc(CN2CCC(Oc3ccc(C(=O)NCc4ccccn4)cc3)CC2)c(F)c1,16,-2,-23,-16,71*,2
O=C(CCCCl)N1CCc2[nH]c3ccccc3c2C1,-19,24*,-2,5,-17,0
COC(=O)c1ccccc1NC(=O)CSc1nc(O)c(-c2ccccc2)c(=O)[nH]1,-5,-3,1,3,10,0
CC(C)(C)c1nc2ccccc2[nH]1,4,-5,1,-4,-5,0
CCn1cc(C(=O)NCCCN2CCC(C)CC2)c(=O)c2cc(S(=O)(=O)N(C)C3CCCCC3)ccc21,24,-6,-16,-8,38*,0
O=C(Nc1nc2ccccc2s1)C1CCN(S(=O)(=O)c2cc([N+](=O)[O-])ccc2Cl)CC1,33*,-1,-17,-34,53*,17
CCc1c(C#N)c(SCCC(=O)Nc2ccc(F)cc2)nc2c1C(=O)CC(C)(C)C2,5,0,-18,-19,38*,10
COc1ccc(CC2(CO)CCN(C(C)Cc3ccc(Cl)cc3)CC2)cc1 (stereo not given),13,-15,-7,-20,2,5
COC(=O)N1C2CCCCC2=NN(c2ccccc2)N1C(=O)OC (stereo not given),8,12,11,4,1,0
CC(C)c1ccc(/C=C/C(=O)NC(=S)Nc2ccc(CN3CCOCC3)cc2)cc1,14,-12,-30,-14,48*,3
O=C(c1cc([N+](=O)[O-])ccc1N1CCOCC1)N1CCCCC1,3,-7,5,0,-5,1
CCNc1ccc(Br)cc(C(=O)/C=C/c2ccc(Cl)cc2Cl)c1=O,40*,0,9,3,21,5
CCOc1ccc(S(=O)(=O)/N=C(/Nc2ccc(S(N)(=O)=O)cc2)c2ccccc2)cc1,9,-4,1,-1,-3,-1

# From PubChem BioAssay
